Data as given in PubChem BioAssay (Tox21).
Inconclusive results are not listed. Some structures have more than one record in an assay (separate samples or runs), and their calls can disagree. Calls of active or inactive are those of the source. Calls come from the whole dose curve.

Legend:
[1] = biological target: Acetylcholinesterase (Homo sapiens) (UniProt P22303); experiment: Acetylcholinesterase (AChE) small molecule antagonists: colormetric cell-based qHTS assay (AID 1347395); note: nearly all actives have a fitted effect of over 30% in size; note: potency is the fitted concentration of half-maximal effect
How it was run: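 Homogeneous whole-cell format. SH-SY5Y cells seeded overnight, dosed with compound (30 min, 37 C, 5% CO2), then given DTNB/acetylthiocholine cocktail for 90 min at 37 C; colorimetric signal.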

[2] = biological target: Acetylcholinesterase (Homo sapiens) (UniProt P22303); experiment: Acetylcholinesterase (AChE) small molecule antagonists: enzyme-based qHTS assay (AID 1347397); conditions: Potency: AChE enzyme activity inhibition; outcome: AChE enzyme activity inhibition; note: nearly all actives have a fitted effect of over 55% in size
How it was run: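 Tox21 library chemicals are tested in qHTS format against recombinant human AChE. The enzyme, dispensed at 50 mU/mL, sits with compound for 30 min at room temperature. A DTNB–acetylthiocholine cocktail follows, and colour is read after 10 min.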

[3] = biological target: Acetylcholinesterase (Homo sapiens) (UniProt P22303); experiment: Acetylcholinesterase (AChE) small molecule antagonists: fluorescence cell-based qHTS assay (AID 1347398); conditions: Potency: AChE activity; outcome: AChE activity; note: nearly all actives have a fitted effect of over 50% in size
How it was run: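 Cellular AChE inhibition: SH-SY5Y cells treated with test chemical for 30 min at 37 C, then acetylthiocholine hydrolysis followed over 40 min at room temperature via thiocholine-reactive Thiolite Green fluorescence (490/520 nm).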

[4] = biological target: Acetylcholinesterase (Homo sapiens) (UniProt P22303); experiment: Acetylcholinesterase (AChE) small molecule antagonists: enzyme-based qHTS assay with human liver microsomes (AID 1347399); conditions: Potency: qHTS inhibition; outcome: qHTS inhibition; note: nearly all actives have a fitted effect of over 60% in size
How it was run: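 Recombinant human AChE (50 mU/mL in the enzyme mix) and human liver microsomes (0.25 mg/mL final) were preincubated with compound and NADPH (0.25 mg/mL final) for 30 min at 37 C. Acetylthiocholine/DTNB was then added; thiocholine was read colorimetrically after 10 min at room temperature.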

Measured: Potency

Sequence of Acetylcholinesterase (Homo sapiens) (P22303 whole entry, looked up): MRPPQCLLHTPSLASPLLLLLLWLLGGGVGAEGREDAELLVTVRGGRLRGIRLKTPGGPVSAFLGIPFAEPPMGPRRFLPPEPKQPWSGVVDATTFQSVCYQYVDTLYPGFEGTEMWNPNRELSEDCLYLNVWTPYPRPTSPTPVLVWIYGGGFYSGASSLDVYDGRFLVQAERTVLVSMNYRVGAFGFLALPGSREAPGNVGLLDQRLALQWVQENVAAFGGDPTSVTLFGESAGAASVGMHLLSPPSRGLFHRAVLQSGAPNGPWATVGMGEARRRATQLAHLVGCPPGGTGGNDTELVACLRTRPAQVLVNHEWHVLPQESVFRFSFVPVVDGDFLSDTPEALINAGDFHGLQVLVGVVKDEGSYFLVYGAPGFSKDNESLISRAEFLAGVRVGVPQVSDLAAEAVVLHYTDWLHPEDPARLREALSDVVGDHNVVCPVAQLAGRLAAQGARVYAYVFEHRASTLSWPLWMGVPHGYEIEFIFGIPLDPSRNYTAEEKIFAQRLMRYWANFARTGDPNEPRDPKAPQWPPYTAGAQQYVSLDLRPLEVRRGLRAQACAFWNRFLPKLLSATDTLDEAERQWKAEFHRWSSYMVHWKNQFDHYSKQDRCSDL

C/C=C(\C)C(=O)OCc1ccccc1
inactive: [1] | [2] | [3] | [4]

c1cc[nH]c1
inactive: [1] | [2] | [3] | [4]

c1ccc(OCc2ccc(CCCN3CCOCC3)cc2)cc1
inactive: [1] | [2] | [3] | [4]

O=c1[nH]c(=O)n([C@H]2C[C@H](O)[C@@H](CO)O2)cc1F
inactive: [1] | [2] | [3] | [4]

OCC(CO)(CO)COCC(CO)(CO)CO
inactive: [1] | [2] | [3] | [4]

Cc1cc(=O)[nH]c(=S)[nH]1
inactive: [1] | [2] | [3] | [4]

COc1ccc2cc1Oc1cc3c(cc1OC)CC[N+](C)(C)[C@H]3Cc1ccc(cc1)Oc1c(OC)c(OC)cc3c1[C@@H](C2)[N+](C)(C)CC3
inactive: [1] | [2] | [3] | [4]

C=CC(C)(C)CC(=O)OC
inactive: [1] | [2] | [3] | [4]

OCCN(CCO)CCN(CCO)CCO
inactive: [1] | [2] | [3] | [4]

O=C(c1ccccc1)C1(O)CCCCC1
inactive: [1] | [2] | [3] | [4]

CN(C/C=C/C#CC(C)(C)C)Cc1cccc2ccccc12
inactive: [1] | [2] | [3] | [4]

CC(=O)CC(=O)c1ccccc1
inactive: [1] | [2] | [3] | [4]

Oc1c(I)cc(I)c2cccnc12
inactive: [1] | [2] | [3] | [4]

Nc1ccc2cc(S(=O)(=O)O)cc(O)c2c1N=Nc1ccccc1C(F)(F)F
inactive: [1] | [2] | [3] | [4]

Cc1ncc([N+](=O)[O-])n1CCO
inactive: [1] | [2] | [3] | [4]

CC(C)CCCC(C)N (stereo not given)
inactive: [1] | [2] | [3] | [4]

Cc1cc(=O)[nH]c(=O)[nH]1
inactive: [1] | [2] | [3] | [4]

C=CC/C=C/C
inactive: [1] | [2] | [3] | [4]

CCOC(=O)Cn1cccc1-c1nc(-c2ccc(OC)cc2)c(-c2ccc(OC)cc2)s1
inactive: [1] | [2] | [3] | [4]

CCCCCCCCCCCCN1CCCC1=O
inactive: [1] | [2] | [3] | [4]

CC(=O)NCc1c(I)c(NC(C)=O)c(I)c(C(=O)O)c1I
inactive: [1] | [2] | [3] | [4]

CCCCCCCCCCCCN1CCCCCC1=O
inactive: [1] | [2] | [3] | [4]

Cc1ccc(C)c(OCCCC(C)(C)C(=O)O)c1
inactive: [1] | [2] | [3] | [4]

O=C(O[C@@H](C(=O)O)[C@@H](OC(=O)c1ccccc1)C(=O)O)c1ccccc1
inactive: [1] | [2] | [3] | [4]

C=CCOCC(O)CCl (stereo not given)
inactive: [1] | [2] | [3] | [4]

CCCCCC(C)O (stereo not given)
inactive: [1] | [2] | [3] | [4]

CN(C)c1cccc(O)c1
inactive: [1] | [2] | [3] | [4]

CCOCCOCCOCCO
inactive: [1] | [2] | [3] | [4]

Nc1cc(Cl)cc(S(=O)(=O)O)c1O
inactive: [1] | [2] | [3] | [4]

O=C1NC(=O)c2ccccc21
inactive: [1] | [2] | [3] | [4]

CC1(C)S[C@@H]2[C@H](NC(=O)COc3ccccc3)C(=O)N2[C@H]1C(=O)O
inactive: [1] | [2] | [3] | [4]

COC(=O)c1c(Cl)c(Cl)c(C(=O)OC)c(Cl)c1Cl
inactive: [1] | [2] | [3] | [4]

COc1cc(CCC(C)=O)ccc1O
inactive: [1] | [2] | [3] | [4]

CC(C)(C)C(=O)CC(=O)C(C)(C)C
inactive: [1] | [2] | [3] | [4]

FC(F)(F)C(F)(F)C(F)(F)C(F)(F)CCI
inactive: [1] | [2] | [3] | [4]

N#Cc1nc(Cl)c(Cl)c(Cl)c1Cl
inactive: [1] | [2] | [3] | [4]

Cc1ccnc(NS(=O)(=O)c2ccc(N)cc2)n1
inactive: [1] | [2] | [3] | [4]

C=C(C)CNCC
inactive: [1] | [2] | [3] | [4]

COc1cc2c(cc1OC)-c1cc(=Nc3c(C)cc(C)cc3C)n(C)c(=O)n1CC2
inactive: [1] | [2] | [3] | [4]

CC[C@]12CCCN3CCc4c(n(c5ccccc45)[C@@](O)(C(=O)OC)C1)[C@@H]32
inactive: [1] | [2] | [3] | [4]

O=C(OCC(O)CO)c1ccccc1Nc1ccnc2c(C(F)(F)F)cccc12 (stereo not given)
inactive: [1] | [2] | [3] | [4]

CCCCCC[C@@H](O)C/C=C\CCCCCCCC(=O)OCC(O)CO (stereo not given in full)
inactive: [1] | [2] | [3] | [4]

Cc1ccc(NC(=O)N(C)C)cc1NC(=O)N(C)C
inactive: [1] | [2] | [3] | [4]

C[C@@H](O)[C@H]1C(=O)N2C(C(=O)O)=C(S[C@@H]3CN[C@H](C(=O)N(C)C)C3)[C@H](C)[C@H]12
inactive: [1] | [2] | [3] | [4]

CC(=O)SCc1ccco1
inactive: [1] | [2] | [3] | [4]

CC(=O)O[C@@]12CO[C@@H]1C[C@H](O)[C@@]1(C)C(=O)[C@H](O)C3=C(C)[C@@H](OC(=O)[C@H](O)[C@@H](NC(=O)OC(C)(C)C)c4ccccc4)C[C@@](O)([C@@H](OC(=O)c4ccccc4)[C@H]21)C3(C)C
inactive: [1] | [2] | [3] | [4]

NC(=S)NNC(N)=S
inactive: [1] | [2] | [3] | [4]

O=c1[nH]nnc2ccccc12
inactive: [1] | [2] | [3] | [4]

CCC/C=C/C=O
inactive: [1] | [2] | [3] | [4]

C/C=C/c1ccc(OC)c(OC)c1
inactive: [1] | [2] | [3] | [4]

C/C=C/CO
inactive: [1] | [2] | [3] | [4]

CC(=O)c1ccc(O)cc1
inactive: [1] | [2] | [3] | [4]

ClCCCl
inactive: [1] | [2] | [3] | [4]

C/C(=N\O)[C@@H](C)NCC(C)(C)CN[C@H](C)/C(C)=N/O
inactive: [1] | [2] | [3] | [4]

CCCNC(=O)NS(=O)(=O)c1ccc(Cl)cc1
inactive: [1] | [2] | [3] | [4]

O=C(O)c1cccc(C(=O)O)n1
inactive: [1] | [2] | [3] | [4]

CC(=O)Nc1ccc(C)cc1
inactive: [1] | [2] | [3] | [4]

CC(C)Cc1ccc(CC(=O)O)cc1
inactive: [1] | [2] | [3] | [4]

Nc1ccc2cc3ccccc3cc2c1
inactive: [1] | [2] | [3] | [4]

COc1cc(/C=C/c2ccccc2)oc(=O)c1
inactive: [1] | [2] | [3] | [4]

CCCCCCC(C)O (stereo not given)
inactive: [1] | [2] | [3] | [4]

COc1cc(Cl)ccc1Cl
inactive: [1] | [2] | [3] | [4]

O=C1c2ccccc2C(=O)c2c(O)c(O)cc(O)c21
inactive: [1] | [2] | [3] | [4]

CC(C)N=C=NC(C)C
inactive: [1] | [2] | [3] | [4]

CCCCCOc1ccc(C2SC(=O)NC2=O)cc1OCC (stereo not given)
inactive: [1] | [2] | [3] | [4]

C[C@H]1C[C@H]2[C@@H]3CCC4=CC(=O)C=C[C@]4(C)[C@@]3(F)[C@@H](O)C[C@]2(C)[C@@]1(O)C(=O)CO
inactive: [1] | [2] | [3] | [4]

O=C1c2ccccc2C(=O)c2cc(S(=O)(=O)O)ccc21
inactive: [1] | [2] | [3] | [4]

CC(C)(O)C(=O)c1ccccc1
inactive: [1] | [2] | [3] | [4]

O=C(O)c1ccccc1
3.74 µM (active) and inactive: [1]
inactive: [2] | [3] | [4]

CC(O)(P(=O)(O)O)P(=O)(O)O
inactive: [1] | [2] | [3] | [4]

C#Cc1cccc(Nc2ncnc3cc(OCCOC)c(OCCOC)cc23)c1
inactive: [1] | [2] | [3] | [4]

Cc1ccc(-c2cc(C(F)(F)F)nn2-c2ccc(S(N)(=O)=O)cc2)cc1
inactive: [1] | [2] | [3] | [4]

C=C(C)C(=O)OCCOC(=O)C(=C)C
inactive: [1] | [2] | [3] | [4]

Clc1ccc2c(c1)Nc1ccccc1S2
inactive: [1] | [2] | [3] | [4]

CC(CN1CC(=O)NC(=O)C1)N1CC(=O)NC(=O)C1 (stereo not given)
inactive: [1] | [2] | [3] | [4]

CC(C)(CO)[C@@H](O)C(=O)NCCC(=O)O
inactive: [1] | [2] | [3] | [4]

C=C(C)C(=O)OCCN(C)C
inactive: [1] | [2] | [3] | [4]

COC(=O)CCCCCCCC(=O)OC
inactive: [1] | [2] | [3] | [4]

CC1(C)[C@@H]2CC[C@]3(C2)[C@@H]1C(=O)CCC3(C)C
inactive: [1] | [2] | [3] | [4]

CCCCC(CC)C(=O)O (stereo not given)
inactive: [1] | [2] | [3] | [4]
